Experimental data published in PubChem BioAssay (NCATS).
Where “and” joins values, the source holds several entries; their conditions need not be identical. Equal entries are not always repeated. Inconclusive results are not listed. Unmarked numbers belong to inactive results. Calls of active or inactive are those of the source. The call rests on the fitted dose curve; in most records, active means well fitted inhibition curve with a large enough effect; inconclusive means small, poorly fitted or top-dose-only effect; inactive means flat fitted curve, though single readings scatter.

Legend:
CRL-7250 = normal cell line; assay: Cytotoxic Profiling of Annotated Libraries Using Quantitative High-Throughput Screening (AID 1296008); conditions: Five cell lines viability, CellTiter-Glo ATP luminescence, 48-72 h; max response: active compounds read low; further: nearly all actives have a fitted effect of over 60% in size
How it was run: (§1)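 Cytotoxicity was measured as CellTiter-Glo ATP luminescence, read after 10 min at room temperature. Compound treatment of the cells lasted 48 or 72 hr at 37 degrees Celsius in a qHTS format.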

HEK293 = assay: as above; conditions: Five cell lines viability, CellTiter-Glo ATP luminescence, 48-72 h; max response: active compounds read low
How it was run: as §1
On the % scale 0 is the no-effect control and ±100 the full control effect; potency means the concentration at half of the fitted maximal effect.

CCOc1ccc(S(=O)(=O)n2c(C)nc3ccccc32)cc1
max response (CRL-7250): -1.87%
max response (HEK293): -8.26%

C=C1CN(Cc2ccc(C(=O)Nc3ccccc3N)cc2)C(=O)c2ccccc21
Potency (CRL-7250): 2.06 µM (active)
Potency (HEK293): 1.46 µM (active)

C=C1C(=O)O[C@H]2[C@H]1CC/C(C)=C/CC[C@@]1(C)O[C@@H]21
max response (CRL-7250): -15.8%
max response (HEK293): -18.1%

C/C(=C\C=C\C(C)C1CCC2(C)C3CCC4C(C)(C)C(=O)CCC45CC35CCC12C)C(=O)O (configuration not stated)
max response (CRL-7250): -5.15%
max response (HEK293): -1.63%

COc1cccc(C(=O)N2CCN(C(=O)COc3cccc(C)c3)CC2)c1OC
outcome (CRL-7250): inactive
max response (HEK293): -16.5%

C=C[C@H]1[C@H](O[C@@H]2O[C@H](CO)[C@@H](O)[C@H](O)[C@H]2O)OC=C(C(=O)OC)[C@H]1CC(=O)O
max response (CRL-7250): -13.3%
max response (HEK293): 3.67%

O=C(Nc1ccc(S(=O)(=O)Nc2ccccc2Cl)c(Cl)c1)c1ccccn1
max response (CRL-7250): 0.561%
max response (HEK293): -10.8%

C[S+](CC[C@H](N)C(=O)[O-])C[C@H]1O[C@@H](n2cnc3c(N)ncnc32)[C@H](O)[C@@H]1O (some centres not stated)
max response (CRL-7250): -13.4%
max response (HEK293): 3.53%

COc1c2c(c(C)c3c1C(=O)OC3)OC1(C)CC(O)C(C(C)(C)O)C(C)(CCC(=O)O)C1C2 (configuration not stated)
outcome (CRL-7250): inactive
max response (HEK293): -5.2%

CCNC(=O)C1OC(n2cnc3c(N)nc(NCCc4ccc(CCC(=O)O)cc4)nc32)C(O)C1O (configuration not stated)
max response (CRL-7250): -14.2%
max response (HEK293): 0.517%

C[C@@H]1C[C@@H](O)[C@@]23CO[C@@H](O)[C@@H]2CCC[C@@H]3[C@@]12C[C@@H](c1ccoc1)OC2=O
max response (CRL-7250): 0.0668%
max response (HEK293): -9.22%

COC(=O)[C@H](O)[C@H]1C(C)(C)[C@H](OC(=O)C(C)C)[C@@]2(O)C(=O)[C@]1(C)C1CC[C@]3(C)C(CC(=O)O[C@H]3c3ccoc3)[C@]13O[C@@H]32 (some centres not stated)
max response (CRL-7250): -16.9%
max response (HEK293): -5.39%

CC(C)=CCC[C@](C)(O)[C@H]1CC[C@]2(C)[C@@H]1[C@H](O)CC1[C@@]3(C)CC[C@H](O)C(C)(C)C3[C@@H](O[C@@H]3O[C@H](CO)[C@@H](O)[C@H](O)[C@H]3O[C@@H]3OC[C@@H](O)[C@H](O)[C@H]3O)C[C@]12C (some centres not stated)
max response (CRL-7250): -0.925%
max response (HEK293): 4.3%

CCN1CCN(Cc2ccc(NC(=O)c3ccc(C)c(NC(=O)c4cncc(-c5cccs5)c4)c3)cc2C(F)(F)F)CC1
Potency (CRL-7250): 0.461 µM (active)
Potency (HEK293): 1.3 µM (active)

CCN1CCN(Cc2ccc(Nc3ncc(F)c(-c4cc(F)c5nc(C)n(C(C)C)c5c4)n3)nc2)CC1
max response (CRL-7250): -7.11%
Potency (HEK293): 3.66 µM (active)

C/C1=C\CC[C@H](C)CCO[C@@H]2O[C@H](CO[C@@H]3OC[C@](O)(COC1=O)[C@H]3O)[C@@H](O)[C@H](O)[C@H]2O
outcome (CRL-7250): inactive
max response (HEK293): -0.349%

C=C[C@H]1CN2CC[C@H]1C[C@@H]2C(O)c1ccnc2ccc(OC)cc12 (some centres not stated)
outcome (CRL-7250): inactive
max response (HEK293): -7.03%

Cc1c(C(=O)N2CCOc3ccc(-c4ccc(N)nc4)cc3C2)ccc(S(C)(=O)=O)c1F
Potency (CRL-7250): 4.61 µM (active)
Potency (HEK293): 5.8 µM (active)

COc1cc(/C=C/C(=O)OC[C@H]2O[C@@](CO)(O[C@H]3O[C@H](CO)[C@@H](O)[C@H](O)[C@H]3O)[C@@H](OC(=O)/C=C/c3ccc(O)c(OC)c3)[C@@H]2O)ccc1O
max response (CRL-7250): -25.3%
max response (HEK293): 4.27%

CCOC(=O)CCN(C(=O)c1ccc2c(c1)nc(CNc1ccc(C(=N)N)cc1)n2C)c1ccccn1
max response (CRL-7250): 2.71%
max response (HEK293): -11%

CCOc1ccc(NC(=S)N2CCC(C(O)(c3ccccc3)c3ccccc3)CC2)cc1
max response (CRL-7250): -3%
max response (HEK293): -4.42%

Cc1cc(=O)oc2c(C=O)c(O)ccc12
max response (CRL-7250): 0.427%
outcome (HEK293): inactive

C=C1C[C@]23C[C@H]1CC[C@H]2[C@@]1(C)CCC[C@@]2(C)C(=O)O[C@@H]([C@@H]3O)[C@@H]12
max response (CRL-7250): -15.4%
max response (HEK293): -8.12%

C/C(=C\CCC1(C)C2CCC(C2)C1(C)O)C(=O)O (configuration not stated)
outcome (CRL-7250): inactive
max response (HEK293): -6.56%

COc1cc2c3c(cc4ccccc4c3c1O)NC2=O
max response (CRL-7250): 4.86%
max response (HEK293): -10.3%

CC(C)[C@@H](CS(=O)(=O)C(C)C)N1C(=O)[C@@](C)(CC(=O)O)C[C@H](c2cccc(Cl)c2)[C@H]1c1ccc(Cl)cc1
Potency (CRL-7250): 5.8 µM (active) and 1.86 µM (active)
Potency (HEK293): 16.6 µM (active)
